Source: PubChem BioAssay
CYP2C19 activ – activators of human cytochrome P450 2C19. 96,000 tested, under 10 active. activation factor at 5 µM. recombinant CYP2C19, luciferin-H EGE luminescence; hits give high values; 0 = fully inhibited enzyme, 1 = untreated enzyme;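 active = activation factor of at least 2 at 5 µM in the primary screen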;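 note: 0 = wells with 2.5 mM tranylcypromine and 1 = vehicle-only wells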
CYP2C9 activ – activators of human CYP2C9. activation factor at 5 µM. AID 1024. 96,000 tested, 1.4% active. P11712. recombinant CYP2C9, luciferin-H conversion, luminescence; hits give high values; factor 1 = untreated enzyme, 0 = blocked;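 active = activation factor of 2 or more for CYP2C9 at a 5 µM dose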;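 note: 0 = sulfaphenazole-blocked wells and 1 = vehicle-only wells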
CYP2C19 inh – human CYP2C19 inhibition; CYP2C19 Supersomes, luciferin-H EGE luminescence, 30 min; inhibition, % at 5 µM; 96,000 tested, 21% active;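 active = CYP2C19 inhibition above a set limit at 5 µM in the primary screen, cut at about 50% in these data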;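 note: plate controls were negative control wells for no effect and 2.5 mM tranylcypromine positive control for full effect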
CYP2C9 inh – human CYP2C9 inhibition; P11712; CYP2C9 Supersomes, luciferin-H conversion, luminescence; inhibition, % at 5 µM; 96,000 tested, 20% active;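 active = blocking of liver enzyme CYP2C9 beyond about 50% at 5 µM, limit read from the data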
PLAP act – activators of human placental alkaline phosphatase; AID 696; 96,000 tested, 1.2% active; P05187; activation fold at 20 µM; purified PLAP enzyme, luminescent substrate read-out; hits give high values; in the data active = activation fold above about 2
Target sequence (P05187 whole entry, looked up): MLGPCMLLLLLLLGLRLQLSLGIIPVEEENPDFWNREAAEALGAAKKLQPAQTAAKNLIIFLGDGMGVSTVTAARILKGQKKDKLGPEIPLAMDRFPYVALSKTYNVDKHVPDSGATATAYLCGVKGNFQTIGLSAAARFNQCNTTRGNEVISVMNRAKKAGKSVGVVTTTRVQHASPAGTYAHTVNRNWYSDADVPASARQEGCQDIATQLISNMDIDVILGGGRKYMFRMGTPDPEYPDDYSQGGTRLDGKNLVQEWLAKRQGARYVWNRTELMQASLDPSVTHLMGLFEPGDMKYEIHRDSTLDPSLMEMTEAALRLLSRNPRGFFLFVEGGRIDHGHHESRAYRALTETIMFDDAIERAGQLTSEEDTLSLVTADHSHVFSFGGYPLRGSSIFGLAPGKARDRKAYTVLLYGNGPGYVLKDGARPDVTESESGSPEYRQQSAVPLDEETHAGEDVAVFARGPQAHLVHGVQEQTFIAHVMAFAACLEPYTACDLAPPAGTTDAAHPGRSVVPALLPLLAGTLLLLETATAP
* = called active by the depositor. This is a sample that favours compounds with a hit; in the whole collection about 31% have one here.

SMILES	CYP2C19 activ	CYP2C9 activ	CYP2C19 inh	CYP2C9 inh	PLAP act
O=S(=O)(c1ccccc1)c1nc(-c2cccs2)oc1NCCCn1ccnc1	0	0.1	98*	92*	1.2
CCCS(=O)(=O)N1CCN(C(=O)c2ccc(-c3ccccc3)cc2)CC1	0.8	0.8	21	19	1.5
CCN(CC)c1ccc(CC(=O)NC(C)Cc2ccccc2)cc1 (stereo not drawn)	0.2	0.4	82*	60*	0.9
Cc1cc2ccccc2n1CCNC(=O)COc1ccccc1	0.1	0.6	94*	38	1.2
CCOC(=O)C1=C(O)C(Nc2nc3ccccc3s2)(C(F)(F)F)N=C1C (stereo not drawn)	0	0.6	98*	42	0.9
O=C(Nc1ncc([N+](=O)[O-])s1)C1CCN(S(=O)(=O)c2cnc[nH]2)CC1	0.5	0	48	97*	0.8
Cc1[nH]nc(-c2ccc(O)c(C)c2O)c1Oc1ccccc1	0	0	100*	100*	0.5
Cc1sc(NC(=O)CSc2nc(N)n(CC(=O)c3ccccc3)n2)c(C#N)c1C	0.1	0	93*	98*	1.4
CCN1CCN(Cc2ccc(NC(=O)CC3Oc4ccc(C)cc4NC3=O)cc2)CC1 (stereo not drawn)	1.1	1	-14	-1	0.9
Cc1cc(Oc2ccc(C#N)cc2)nc(N2CCOCC2)n1	0.8	0.6	17	38	1.1
COc1cc2cc(Br)cc(Br)c2nc1C	0.7	1.7	27	-73	1.3
Oc1ccc(/C=N/n2c3ccccc3c3ccccc32)cc1	0.8	0.3	20	73*	0.9
O=C(NCCc1ccccc1)C(=O)NCC1CCCO1 (stereo not drawn)	0.9	0.9	12	6	1
CCOc1ccccc1OCc1nn2c(COc3ccccc3)nnc2s1	0.7	1.2	31	-20	1.3
CC1Oc2ccccc2N(CC(=O)N(Cc2ccccc2)Cc2ccccn2)C1=O (stereo not drawn)	0.4	0.3	61*	65*	0.9
CCCCn1nnc(NC(=O)CCC)n1	1.1	1.1	-9	-11	1.1
O=C(CN1CCC(n2nnc3cc(F)ccc32)CC1)Nc1ccc2c(c1)CCC2	0.6	0.6	44	45	1.2
COCCn1c(SCC(=O)Nc2cccc(C(=O)OC)c2)nc2ccccc2c1=O	0.7	0.4	28	56*	1
O=C(NCc1ccccc1)NC1(C(=O)N2CCOCC2)CCCCC1	1	0.9	-2	5	1
C=C(C)CSCc1nc2ccccc2[nH]1	0.1	0.7	90*	28	1
CCCC1=C(C(=O)OCC)C(c2c(C)nn(-c3ccccc3)c2Cl)C(C#N)=C(N)O1 (stereo not drawn)	0.5	0.5	50*	55*	1.4
O=C(CCCN1C(=O)c2ccccc2C1=O)Nc1c2c(nc3c1CCC3)CCC2	1	0.4	-4	63*	1
CCOC(=O)N1CCN(CC(=O)Nc2cccc(Br)c2)CC1	0.8	0.9	23	7	1.1
CC(C)c1nccn1S(=O)(=O)c1cc(Cl)ccc1Cl	0.6	1.1	41	-9	0.9
Cc1ccc(S(=O)(=O)N2CCOCC2)cc1C(=O)OCC(=O)N1CCc2ccccc2C1	0.3	0.2	75*	78*	1.7
SMILES	CYP2C19 activ	CYP2C9 activ	CYP2C19 inh	CYP2C9 inh	PLAP act
CCOC(=O)c1c(CN2CCC(C)CC2)oc2ccc(OC)cc12	0.5	0.8	52*	23	1.6
COc1ccc2c(C)cc(N3CCOCC3)nc2c1	0.9	0.8	7	21	1.1
C/C(=N\NC(=O)c1ccccn1)C12CC3CC(CC(C3)C1)C2	1	1	-5	4	1.1
O=C(NCc1ccc(F)cc1)C1CC(=O)N(CCc2ccccc2)C1 (stereo not drawn)	0.8	0.9	15	7	1.1
COc1ccc2c(C)cc(N3CCN(c4ccc(F)cc4)CC3)nc2c1	0.2	2.3*	83*	-126	0.9
CC(C)NC(=O)C1CCCN(S(=O)(=O)c2ccc(-n3cnnn3)cc2)C1 (stereo not drawn)	0.9	0.5	13	51*	0.9
Cn1c(=O)c2c(ncn2CC(=O)Nc2nc3ccc(F)cc3s2)n(C)c1=O	1.2	0.4	-20	59*	1.6
COc1ccc(OC)c(Nc2cc(C)nc3nc(C)nn23)c1	0.7	0.5	33	48	2*
Cc1ccc(-c2nnc(CSc3nnc4c5c(C)c(C)sc5nc(C(C)C)n34)o2)cc1	0.6	0.7	44	31	1.4
CCc1nnc(NC(=O)c2ccc(S(=O)(=O)N3CCCc4ccccc43)cc2)o1	1	0.4	1	62*	2.1*
O=S(=O)(NCCSc1ccccc1)c1ccc2c(c1)OCCO2	0.1	1	87*	2	0.6
O=C(C1CCC1)N1CCc2cc(S(=O)(=O)N3CCN(c4ccccn4)CC3)ccc21	1	0.6	0	40	1.3
Cc1ccc2ccc(S(=O)(=O)n3nc(C)cc3C)cc2c1	0.4	1.2	61*	-16	1.2
O=C(Cn1cnc2sc(-c3ccccc3)cc2c1=O)NCc1ccco1	1	1	-1	4	1
CCCc1c(C)c2c(C)[nH]nc2oc1=O	0.4	1.8	62*	-75	1
CCOC(=O)c1cnc(SC2CCc3ccccc3C2=O)nc1N (stereo not drawn)	0.2	1.3	81*	-29	1.4
COc1cc(NC(=O)c2cc(C3CC3)on2)c(OC)cc1Cl	0.9	1	9	1	1
Cc1nn(C)cc1C=NCCOCc1ccccc1	1.1	1.1	-6	-8	1
COc1ccccc1NC(=O)N1CCCC1C(=O)NC1CCCCC1 (stereo not drawn)	0.8	1.1	18	-7	1
O=C(COc1ccc(S(=O)(=O)NC2CCCCC2)cc1)N1CCN(c2ccc(F)cc2)CC1	0.9	0.6	15	44	1.6
CCSc1nc2c(c(=O)n1CC)SC(C)C2 (stereo not drawn)	0.8	0.8	19	19	1.2
Cc1ccc(NC(=O)N2CCC(c3nc4c(nnn4Cc4cccc(Cl)c4)c(=O)[nH]3)CC2)cc1	0.1	0	94*	100*	1.5
COc1ccc(Oc2nc(C)nc3c2oc2ccccc23)cc1	0.9	1	9	3	1.2
